# Only some compounds are listed: those with a hit (about 4% of all), similar ones and a draw of the others.
# TWEAK-Fn14 inh: inhibitors of TWEAK-Fn14 interaction signaling | actives 2% (n = 360,000) | TWEAK-stimulated Fn14 reporter cells, luciferase luminescence, 8 h | inhibition, % at 10 µM | AID 1159606; in the data active means inhibition above about 50%
# KKLEB cytotox: counter-screen for CF NF-kB inhibitors: cytotoxicity; AID 602141; actives 0.36% (n = 360,000); KKLEB CF airway cells viability, ATPlite luminescence, overnight; active compounds read low; cells stimulated with P. aeruginosa culture filtrate; activity change (cytotoxicity), % at 5 µM;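 active means corrected activity change at or below -50% at 5 µM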
# HIF-2a inh: inhibitors of HIF-2a; 786-0 RCC cells HIF-2a reporter, luciferase luminescence, overnight; inhibition, % at 18.8 µM; actives 0.72% (n = 360,000); AID 624352;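 active means inhibition of the luminescence signal of 40% or more relative to plate controls, in a single-dose primary screen at 18.75 µM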
# TROY signal inh: TROY signaling inhibition; inhibition, % at 10 µM; actives 0.98% (n = 360,000); Q293 LMP1-TROYcd NF-kB luciferase reporter, 4 h; AID 1347056;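 active means compounds whose plate-normalised and pattern-corrected inhibition of the luciferase reporter signal at the single screening dose is 50% or more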
# Peg3 prom inh: inhibitors of Peg3 promoter. HeLa PEG-Prom luciferase reporter, luminescence, overnight. inhibition, % at 20 µM. actives 1.7% (n = 360,000). AID 588405;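 active means inhibition of at least 50% at 20 µM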
# CF NFkB block: cystic fibrosis NF-kB activation inhibition; KKLEB NF-kB-GFP reporter, PAF-induced, GFP fluorescence overnight; inhibition, % at 5 µM; actives 0.86% (n = 360,000);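 active means at least 50% inhibition at 5 µM, scaled per plate between neutral and stimulator controls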;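 further: PAF is a Pseudomonas aeruginosa culture filtrate used as stimulus; plate controls were PAF-stimulated DMSO wells for no effect and unstimulated DMSO wells for full effect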
# An asterisk follows results filed as active; . = not tested or not shown.
SMILES,TWEAK-Fn14 inh,KKLEB cytotox,HIF-2a inh,TROY signal inh,Peg3 prom inh,CF NFkB block
Fc1cccc(Cl)c1CSc1ncn[nH]1,-11,-12,-7,78*,1,4
Cc1ccc(C2=C/C(=C/c3cccs3)C(=O)O2)cc1,53*,0,-124,-32,-53,-6
Cc1cccc(C(=O)n2cnnc2N)c1,42,6,-1,21,-7,-8
O=C(c1cc(-c2ccc3c(c2)OCO3)on1)N1CCCCC1,78*,-13,-21,48,-60,17
Cc1ccc(S(=O)(=O)N2CCC(C(=O)N3CCN(c4ccccn4)CC3)CC2)cc1,76*,12,5,-3,22,-11
CC1(C)Cc2c(c(N3CCOCC3)nc3sc(C(N)=O)c(N)c23)CO1,-15,0,30,11,9,19
CC(C)=CCc1c2c(c3occ(-c4ccc(O)cc4)c(=O)c3c1O)C=CC(C)(C)O2,17,9,7,-12,-22,-3
COc1cccc(-n2nnnc2SCC(=O)NCc2ccc3c(c2)OCO3)c1,81*,15,-13,-8,-2,-12
CCCCOc1ccc(-c2cnc3ccccc3n2)cc1,79*,-4,-7,52*,-284,-3
COc1ccc(CNCC(O)COc2ccc(C(C)(C)c3ccccc3)cc2)cc1 (stereo not drawn),-27,-6,10,6,74*,22
COc1cc2ccnc(C=NO)c2cc1OC,24,-17,26,21,29,17
CCCCCn1c(N)c(-c2nc3ccccc3s2)c2c([N+](=O)[O-])nn(CC)c(=O)c21,83*,-58*,-11,9,35,59*
COc1ccc(NC(=O)C2(C)Cc3c(-c4ccc5c(c4)OCO5)ccnc3O2)cc1OC (stereo not drawn),0,16,6,-4,20,-32
COC(=O)C1=C(C)N(Cc2ccccc2)C(=NCC(C)C)N[C@H]1c1cccc(C(F)(F)F)c1,-37,-3,-9,1,103*,24
COc1cccc2sc3ccc(C#CC4(O)CCCCC4)cc3c(=O)c12,35,-14,-278,77*,-162,-35
CCn1c(C)cc(/C=C2/NC(=O)N(c3ccccc3)C2=O)c1C,74*,10,-225,74*,-239,-20
CN(c1ccccc1)S(=O)(=O)c1cccc(NC(=O)c2nn(C)c(=O)c3ccccc23)c1,17,8,5,32,47,-37
NCCOc1ccc(C2CCCCC2)cc1,6,0,-79,5,-70,-4
C[C@H]1CN([C@@H](C)CO)C(=O)c2cc(NC(=O)C3CCCCC3)ccc2O[C@H]1CN(C)S(=O)(=O)c1ccccc1,-1,20,14,11,6,-5
O=C(NC1CCSc2ccccc21)c1cc(S(=O)(=O)N2CCOCC2)ccc1Cl (stereo not drawn),13,-8,-10,-6,-3,-20
O=C(Nc1cccc(O)c1)C(Cc1ccccc1)N1C(=O)c2cccc3cccc(c23)C1=O (stereo not drawn),-25,-22,23,10,66*,24
CC(C)[C@H](NC(=O)[C@@H]1CSC2c3ccccc3C(=O)N21)C(=O)N1CCCCC1 (stereo partly drawn),2,5,-2,-5,8,0
NC(=O)CC(NC(=O)c1cccc(Br)c1)c1ccc(N2CCN(c3ccccn3)CC2)c([N+](=O)[O-])c1 (stereo not drawn),-2,-14,81*,-6,18,-19
O=C(CSc1ncnc2c(-c3ccc(Cl)cc3)nsc12)c1ccccc1,40,15,-85,57*,-79,-11
O=C(NCc1ccccc1)c1ccc(NC(=O)C2CCCO2)cc1 (stereo not drawn),-24,12,-15,-9,-15,-13
Cc1ccc(-n2ncc3c2CC(C)(C)CC3NC(=O)CCN2CCCO2)cc1 (stereo not drawn),-4,11,7,-29,50*,-19
COC(=O)c1cc(S(=O)(=O)Nc2c(C)cccc2C)cn1C,0,19,5,-16,1,2
CC[C@@H]1C(=O)[C@H](Cc2ccccc2)[C@H]2CCCC(=O)N3CC[C@@H]1[C@@H]23,-1,3,19,-7,-1,17
Cn1nc(-c2ccc(N3CCOCC3)c(NS(=O)(=O)c3ccc(Cl)cc3)c2)c2ccccc2c1=O,61*,-4,14,.,24,-28
Cc1nn2c(=O)[nH]cnc2c1Cl,-2,-10,6,-5,8,4
